What was measured:
Test in all cases: DAPPL (digital affinity profiling via proximity ligation, sequencing); 10 mM Tris-HCl pH 7.5, 50 mM NaCl, 1 mM DTT, 4% glycerol, room temperature, 30 min; GST-TFs on glutathione beads, 16-mer random dsDNA library, 0.1% formaldehyde crosslink after washing; high values mean tight binding
[1] = target: T1, FLI1 (Homo sapiens, UniProt Q01543 1-452); conditions: protein: recombinant; tags: N-terminal GST; dsDNA, one strand shown
T1 sequence: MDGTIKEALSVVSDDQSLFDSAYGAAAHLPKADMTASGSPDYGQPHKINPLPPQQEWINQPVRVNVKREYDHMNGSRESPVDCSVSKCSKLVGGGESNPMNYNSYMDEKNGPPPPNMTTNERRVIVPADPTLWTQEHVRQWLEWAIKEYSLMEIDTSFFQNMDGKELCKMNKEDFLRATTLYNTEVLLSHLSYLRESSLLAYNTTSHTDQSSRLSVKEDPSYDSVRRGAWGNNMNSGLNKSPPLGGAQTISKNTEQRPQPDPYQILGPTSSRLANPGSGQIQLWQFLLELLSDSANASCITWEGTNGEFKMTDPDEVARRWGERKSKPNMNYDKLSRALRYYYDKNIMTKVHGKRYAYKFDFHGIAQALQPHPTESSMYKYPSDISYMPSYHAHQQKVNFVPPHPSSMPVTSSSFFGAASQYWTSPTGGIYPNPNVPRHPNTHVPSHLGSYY
Procedure, shortened: (§1)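 Binding signal is defined as a hexamer's read frequency for one factor over its frequency for the tag-only sample. To obtain reads, GST-fused human transcription factors were expressed in yeast, captured on glutathione beads, barcoded with DNA and pooled with that sample. Pools met 200 nmole of a 16-mer random double-stranded DNA library in Tris/NaCl/DTT/glycerol buffer for 30 min at room temperature before washing, 0.1% formaldehyde crosslinking, proximity ligation (BsaI/T4 ligase, 1 h, 37 °C), PCR and Illumina NextSeq500 sequencing.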

[2] = target: SPI1 (Homo sapiens, UniProt P17947 1-270); conditions: protein: recombinant; tags: N-terminal GST; dsDNA, one strand shown
Procedure, shortened: as §1

[3] = target: T2, ETV2 (Homo sapiens, UniProt O00321 1-342); conditions: protein: recombinant; tags: N-terminal GST; dsDNA, one strand shown
T2 sequence: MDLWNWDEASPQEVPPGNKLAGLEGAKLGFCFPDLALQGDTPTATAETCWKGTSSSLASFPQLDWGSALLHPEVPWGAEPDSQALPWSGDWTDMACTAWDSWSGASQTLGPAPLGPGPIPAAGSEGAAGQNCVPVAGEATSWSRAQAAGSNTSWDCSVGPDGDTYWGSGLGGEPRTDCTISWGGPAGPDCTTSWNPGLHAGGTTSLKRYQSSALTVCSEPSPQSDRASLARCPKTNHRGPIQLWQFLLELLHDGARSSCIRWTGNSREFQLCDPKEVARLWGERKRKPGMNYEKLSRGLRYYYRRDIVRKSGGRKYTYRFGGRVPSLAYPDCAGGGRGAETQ
Procedure, shortened: as §1

[4] = target: T3, ELF5 (Homo sapiens, UniProt Q9UKW6-2 1-255); conditions: protein: recombinant; tags: N-terminal GST; dsDNA, one strand shown
T3 sequence: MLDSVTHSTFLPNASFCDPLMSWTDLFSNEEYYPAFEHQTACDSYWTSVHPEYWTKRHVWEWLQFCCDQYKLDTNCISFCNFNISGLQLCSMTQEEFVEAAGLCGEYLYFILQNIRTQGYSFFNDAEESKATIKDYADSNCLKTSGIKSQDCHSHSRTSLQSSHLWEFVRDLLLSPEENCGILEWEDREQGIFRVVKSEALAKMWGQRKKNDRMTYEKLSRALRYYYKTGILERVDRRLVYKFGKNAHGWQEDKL
Procedure, shortened: as §1

[5] = target: HSF1 (Homo sapiens, UniProt Q00613 1-529); conditions: protein: recombinant; tags: N-terminal GST; chain copies: 3; dsDNA, one strand shown
Procedure, shortened: as §1

[6] = target: T4, SPIC (Homo sapiens, UniProt Q8N5J4 1-248); conditions: protein: recombinant; tags: N-terminal GST; dsDNA, one strand shown
T4 sequence: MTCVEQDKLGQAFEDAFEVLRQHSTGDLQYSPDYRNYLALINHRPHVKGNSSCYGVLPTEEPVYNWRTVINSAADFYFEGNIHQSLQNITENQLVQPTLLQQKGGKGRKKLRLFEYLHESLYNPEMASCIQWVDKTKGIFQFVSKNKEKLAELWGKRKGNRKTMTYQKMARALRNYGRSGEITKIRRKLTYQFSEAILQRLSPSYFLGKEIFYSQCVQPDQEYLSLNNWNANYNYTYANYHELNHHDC
Procedure, shortened: as §1

[7] = target: CRX (Homo sapiens, UniProt O43186 1-299); conditions: protein: recombinant; tags: N-terminal GST; dsDNA, one strand shown
Procedure, shortened: as §1

CRX, sequence (O43186 whole entry): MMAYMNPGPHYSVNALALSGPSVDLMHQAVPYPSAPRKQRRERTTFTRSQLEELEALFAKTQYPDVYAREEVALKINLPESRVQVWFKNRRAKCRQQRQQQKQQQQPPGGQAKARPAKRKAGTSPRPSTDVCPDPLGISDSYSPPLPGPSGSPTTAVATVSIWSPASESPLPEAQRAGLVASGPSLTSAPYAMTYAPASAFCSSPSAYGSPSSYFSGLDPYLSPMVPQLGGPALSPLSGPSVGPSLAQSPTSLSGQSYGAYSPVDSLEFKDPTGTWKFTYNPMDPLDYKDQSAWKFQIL
HSF1, sequence (Q00613 whole entry): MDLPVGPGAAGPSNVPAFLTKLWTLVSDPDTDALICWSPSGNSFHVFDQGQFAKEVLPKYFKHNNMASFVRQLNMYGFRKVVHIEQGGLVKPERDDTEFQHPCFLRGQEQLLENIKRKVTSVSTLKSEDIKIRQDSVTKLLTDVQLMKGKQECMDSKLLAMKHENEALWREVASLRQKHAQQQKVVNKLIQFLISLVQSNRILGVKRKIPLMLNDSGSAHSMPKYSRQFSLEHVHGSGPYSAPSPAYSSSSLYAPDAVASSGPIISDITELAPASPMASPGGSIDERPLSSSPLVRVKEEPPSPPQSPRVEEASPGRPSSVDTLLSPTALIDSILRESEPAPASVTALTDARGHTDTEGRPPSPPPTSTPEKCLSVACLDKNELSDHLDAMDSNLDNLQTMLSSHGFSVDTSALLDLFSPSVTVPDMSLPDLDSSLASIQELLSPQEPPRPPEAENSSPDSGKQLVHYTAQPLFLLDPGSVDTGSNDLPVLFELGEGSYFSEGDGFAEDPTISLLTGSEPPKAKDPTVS

Row | Sequence | binding signal [1] | binding signal [2] | binding signal [3] | binding signal [4] | binding signal [5] | binding signal [6] | binding signal [7]
1 | GCTAAC | 1.11 fold enrichment (6-mer frequency, TF over GST control) | 1.1 fold enrichment (6-mer frequency, TF over GST control) | 1.07 fold enrichment (6-mer frequency, TF over GST control) |  |  |  | 
2 | ACCGGC | 1.07 fold enrichment (6-mer frequency, TF over GST control) | 1.17 fold enrichment (6-mer frequency, TF over GST control) |  | 1.11 fold enrichment (6-mer frequency, TF over GST control) |  |  | 
3 | CGCACG | 1.1 fold enrichment (6-mer frequency, TF over GST control) |  | 1.09 fold enrichment (6-mer frequency, TF over GST control) | 1.02 fold enrichment (6-mer frequency, TF over GST control) |  |  | 
4 | CGCGTA | 1.07 fold enrichment (6-mer frequency, TF over GST control) |  | 1.03 fold enrichment (6-mer frequency, TF over GST control) |  |  |  | 
5 | GGCTAA |  |  |  |  | 1.15 fold enrichment (6-mer frequency, TF over GST control) | 1.03 fold enrichment (6-mer frequency, TF over GST control) | 1.61 fold enrichment (6-mer frequency, TF over GST control)
6 | AGCAAA |  | 1.04 fold enrichment (6-mer frequency, TF over GST control) | 1.17 fold enrichment (6-mer frequency, TF over GST control) | 1 fold enrichment (6-mer frequency, TF over GST control) | 1.18 fold enrichment (6-mer frequency, TF over GST control) |  | 1.05 fold enrichment (6-mer frequency, TF over GST control)
7 | AGCGAT |  | 1.07 fold enrichment (6-mer frequency, TF over GST control) |  |  | 1.1 fold enrichment (6-mer frequency, TF over GST control) | 1.11 fold enrichment (6-mer frequency, TF over GST control) | 1.29 fold enrichment (6-mer frequency, TF over GST control)
8 | TGAAAT |  | 1.02 fold enrichment (6-mer frequency, TF over GST control) | 1.04 fold enrichment (6-mer frequency, TF over GST control) |  | 1.02 fold enrichment (6-mer frequency, TF over GST control) | 1.01 fold enrichment (6-mer frequency, TF over GST control) | 1.03 fold enrichment (6-mer frequency, TF over GST control)
9 | GGTAAA |  | 1.04 fold enrichment (6-mer frequency, TF over GST control) | 1.03 fold enrichment (6-mer frequency, TF over GST control) | 1.1 fold enrichment (6-mer frequency, TF over GST control) | 1.04 fold enrichment (6-mer frequency, TF over GST control) |  | 1.07 fold enrichment (6-mer frequency, TF over GST control)
10 | TGTAAG |  | 1.12 fold enrichment (6-mer frequency, TF over GST control) |  | 1.11 fold enrichment (6-mer frequency, TF over GST control) | 1.09 fold enrichment (6-mer frequency, TF over GST control) | 1.22 fold enrichment (6-mer frequency, TF over GST control) | 1.32 fold enrichment (6-mer frequency, TF over GST control)
11 | GAGCTT |  |  |  |  | 1.2 fold enrichment (6-mer frequency, TF over GST control) | 1.09 fold enrichment (6-mer frequency, TF over GST control) | 1.43 fold enrichment (6-mer frequency, TF over GST control)
12 | ACAAGA |  |  |  |  | 1 fold enrichment (6-mer frequency, TF over GST control) | 1.06 fold enrichment (6-mer frequency, TF over GST control) | 
13 | CCCCTA |  | 1.08 fold enrichment (6-mer frequency, TF over GST control) | 1.06 fold enrichment (6-mer frequency, TF over GST control) | 1.1 fold enrichment (6-mer frequency, TF over GST control) | 1.02 fold enrichment (6-mer frequency, TF over GST control) | 1.25 fold enrichment (6-mer frequency, TF over GST control) | 1.15 fold enrichment (6-mer frequency, TF over GST control)
14 | TAGGGC |  | 1.01 fold enrichment (6-mer frequency, TF over GST control) | 1.12 fold enrichment (6-mer frequency, TF over GST control) | 1.03 fold enrichment (6-mer frequency, TF over GST control) | 1.05 fold enrichment (6-mer frequency, TF over GST control) | 1.11 fold enrichment (6-mer frequency, TF over GST control) | 1.22 fold enrichment (6-mer frequency, TF over GST control)
15 | TGACGG | 1.01 fold enrichment (6-mer frequency, TF over GST control) | 1.02 fold enrichment (6-mer frequency, TF over GST control) |  | 1.06 fold enrichment (6-mer frequency, TF over GST control) |  |  | 
16 | AGAAAA |  | 1.11 fold enrichment (6-mer frequency, TF over GST control) | 1.1 fold enrichment (6-mer frequency, TF over GST control) | 1.02 fold enrichment (6-mer frequency, TF over GST control) | 2.39 fold enrichment (6-mer frequency, TF over GST control) | 1.04 fold enrichment (6-mer frequency, TF over GST control) | 1.27 fold enrichment (6-mer frequency, TF over GST control)
17 | ACTGGA |  | 1.1 fold enrichment (6-mer frequency, TF over GST control) | 1.17 fold enrichment (6-mer frequency, TF over GST control) |  | 1.56 fold enrichment (6-mer frequency, TF over GST control) | 1.16 fold enrichment (6-mer frequency, TF over GST control) | 1.19 fold enrichment (6-mer frequency, TF over GST control)
18 | TAGTAG |  |  |  |  | 1.2 fold enrichment (6-mer frequency, TF over GST control) | 1.02 fold enrichment (6-mer frequency, TF over GST control) | 1.25 fold enrichment (6-mer frequency, TF over GST control)
19 | TCAAGT |  | 1.06 fold enrichment (6-mer frequency, TF over GST control) | 1.06 fold enrichment (6-mer frequency, TF over GST control) |  | 1.08 fold enrichment (6-mer frequency, TF over GST control) | 1.12 fold enrichment (6-mer frequency, TF over GST control) | 1.12 fold enrichment (6-mer frequency, TF over GST control)
20 | TAGCGT |  |  |  |  | 1.04 fold enrichment (6-mer frequency, TF over GST control) | 1.02 fold enrichment (6-mer frequency, TF over GST control) | 1.15 fold enrichment (6-mer frequency, TF over GST control)
21 | CATAAT |  | 1 fold enrichment (6-mer frequency, TF over GST control) | 1 fold enrichment (6-mer frequency, TF over GST control) |  | 1.37 fold enrichment (6-mer frequency, TF over GST control) | 1.24 fold enrichment (6-mer frequency, TF over GST control) | 1.93 fold enrichment (6-mer frequency, TF over GST control)
22 | CGACTG |  | 1.04 fold enrichment (6-mer frequency, TF over GST control) | 1.19 fold enrichment (6-mer frequency, TF over GST control) | 1.04 fold enrichment (6-mer frequency, TF over GST control) | 1.02 fold enrichment (6-mer frequency, TF over GST control) | 1 fold enrichment (6-mer frequency, TF over GST control) | 
23 | TGGCGA |  | 1.03 fold enrichment (6-mer frequency, TF over GST control) |  |  | 1.03 fold enrichment (6-mer frequency, TF over GST control) | 1.08 fold enrichment (6-mer frequency, TF over GST control) | 
24 | TAGGAT |  |  | 1.03 fold enrichment (6-mer frequency, TF over GST control) | 1.06 fold enrichment (6-mer frequency, TF over GST control) | 1.35 fold enrichment (6-mer frequency, TF over GST control) | 1.06 fold enrichment (6-mer frequency, TF over GST control) | 1.81 fold enrichment (6-mer frequency, TF over GST control)

Source: paper PMC7862700, “An all-to-all approach to the identification of sequence-specific readers for epigenetic DNA modifications on cytosine”
